Sampled rows, rich in hits. Any-hit rate of the full collection: about 12%.
Pf growth 96h: Primary qHTS for delayed death inhibitors of the malarial parasite plastid, 96 hour incubation; P. falciparum luciferase reporter growth, 96 h; Potency, µM (top dose mostly 28.7 µM), inactives show at the top dose activity change, negative = inhibition, usual class: inhibitors; actives 6.9% (n = 320,000); AID 504834, 2011; further: on the % scale 0 is the no-effect control and ±100 the full control effect
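Infected RBCs, 2% Hct / 0.05% parasitemia final; luciferase-reporter P. falciparum; cpd 96 h, 37 C, 5% CO2; luciferase detection reagent; luminescence.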
Pf growth 48h: Primary qHTS for delayed death inhibitors of the malarial parasite plastid, 48 hour incubation. Potency, µM (series often up to 28.7 µM), without a hit: top-dose activity change, negative = inhibition, most hits filed as inhibitors. P. falciparum luciferase growth in erythrocytes, 48 h. actives 5.9% (n = 310,000). AID 504832, 2011; further: on the % scale 0 is the no-effect control and ±100 the full control effect
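Luciferase-expressing parasites in RBCs, 2% Hct / 0.1% parasitemia final; RPMI 1640 + 0.5% Albumax; 37 C, 5% CO2, one generation; luminescence read-out, lower signal = inhibition.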
AmpC no deterg: qHTS Inhibitors of AmpC Beta-Lactamase (assay without detergent); P00811; AmpC nitrocefin hydrolysis, absorbance 480 nm, 0.0001% Triton; Potency, µM (titrated, usually from 57.1 µM), for the others: at the top dose activity change, negative = inhibition, actives largely listed as inhibitors; actives 0.52% (n = 330,000);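 further: plate controls were no compound for no effect and no enzyme for full effect; nearly all actives have a fitted effect of over 20% in size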
Target sequence (P00811 whole entry, looked up): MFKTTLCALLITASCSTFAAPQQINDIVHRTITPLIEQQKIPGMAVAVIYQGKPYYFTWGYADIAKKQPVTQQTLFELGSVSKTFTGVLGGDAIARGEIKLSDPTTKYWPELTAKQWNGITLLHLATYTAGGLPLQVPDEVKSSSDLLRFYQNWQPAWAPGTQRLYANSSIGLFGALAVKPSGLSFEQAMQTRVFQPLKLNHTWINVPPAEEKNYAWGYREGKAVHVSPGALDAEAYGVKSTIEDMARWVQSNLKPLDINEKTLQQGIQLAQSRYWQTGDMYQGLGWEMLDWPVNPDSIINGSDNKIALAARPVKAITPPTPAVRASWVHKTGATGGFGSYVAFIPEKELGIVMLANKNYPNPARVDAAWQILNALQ
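AmpC (5.3 nM in the dispensed reagent) in 20 mM phosphate pH 7.0 with 0.01% (detergent screen) or 0.0001% Triton X-100 was preincubated with compounds for 15 min at room temperature. Nitrocefin was then added from an 800 uM solution, and hydrolysis was followed at 480 nm.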
SARS PLpro yeast: qHTS of Yeast-based Assay for SARS-CoV PLP | actives 0.19% (n = 330,000) | AID 485353, 2010 | Potency, µM (series often up to 32.9 µM), inactives show at the top dose activity, positive = growth rescue, most hits filed as activators | S. cerevisiae expressing SARS-CoV PLpro, growth rescue; calls by dose curve; further: 0% is about no effect; nearly all actives have a fitted effect of over 55% in size
AmpC inh detg: qHTS Inhibitors of AmpC Beta-Lactamase (assay with detergent). P00811. AmpC hydrolysis of nitrocefin, absorbance 480 nm, 0.01% Triton. Potency, µM (top dose mostly 114 µM), for inactives: top-dose activity change, negative = inhibition, hits mostly inhibitors. actives 0.041% (n = 370,000). AID 485294, 2010;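 further: 0% = no-compound wells and -100% = no-enzyme wells; nearly all actives have a fitted effect of over 25% in size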
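AmpC (5.3 nM in the dispensed reagent) in 20 mM phosphate pH 7.0 with 0.01% (detergent screen) or 0.0001% Triton X-100 was preincubated with compounds for 15 min at room temperature. Nitrocefin was then added from an 800 uM solution, and hydrolysis was followed at 480 nm.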
Sm TGR block: qHTS Assay for the Inhibitors of Schistosoma Mansoni Peroxiredoxins | purified TGR, DTNB reduction, TNB absorbance 405 nm | AID 485364, 2010 | actives 3% (n = 360,000) | Potency, µM (series often up to 114 µM), inactives show top-dose activity change, negative = inhibition, actives largely listed as inhibitors; further: on the % scale 0 is the no-effect control and ±100 the full control effect; nearly all actives have a fitted effect of over 60% in size
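First, TGR (20 nM dispensed) and NADPH were mixed with compound. Second, a 15 min room-temperature incubation followed. Third, further NADPH and then DTNB were added to start the reaction. Finally, TNB absorbance was monitored kinetically.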
Active calls of the source: *; u = inconclusive; x = no result given; [ ] = remark or other dose. Unless noted, the call rests on the fitted dose curve; in most records, active means well fitted curve in the direction sought with a large enough effect; inconclusive means small, poorly fitted or top-dose-only effect, or another doubt; inactive means no such curve, though single readings can be large; an effect the other way counts as inactive or inconclusive. Potency means the concentration at half of the fitted maximal effect.

SMILES	Pf growth 96h	Pf growth 48h	AmpC no deterg	SARS PLpro yeast	AmpC inh detg	Sm TGR block
Cc1ccc(S(=O)(=O)Nc2cc(C)c(O)c(S(=O)(=O)c3ccc(C)cc3)c2)cc1	u	u	-58.5%	-8.5%	2.4%	44.7µM*
CCC(=O)Oc1ccc(C2Nc3ccccc3-c3nnc(SC)nc3O2)cc1 (stereo not given)	x	x	x	x	0.2%	2.3%
O=C(c1ccco1)N1CCN(C(=O)N2c3ccccc3Sc3ccccc32)CC1	u	11.7µM*	108.6%	-12.8%	u	-2.4%
CC(C(=O)NC1CCCC1)N(C(=O)c1snc(C(N)=O)c1N)c1ccc2c(c1)OCCO2 (stereo not given)	-16.3%	u	-24.7%	0.7%	1.1%	7.9%
CCN(Cc1ccccc1OC)CC1CCCN(CCc2cccc(OC)c2)C1 (stereo not given)	4.2%	u	-12.5%	-2.2%	-18.1%	0.4%
CC(C(=O)Nc1ccccc1F)N1CCN(C)CC1 (stereo not given)	33.0%	20.5%	-4.7%	-0.8%	1.2%	-30.5%
O=C(C=C1SCCS1)/C=C/c1ccco1	331.0%	297.0%	-19.7%	5.7%	-0.2%	7.08µM*
O=C(O)C1C2C=CC(O2)C1C(=O)Nc1ccccc1C(F)(F)F (stereo not given)	-2.1%	x	-16.8%	-32.8%	-11.8%	8.91µM*
CCOC(=O)CSc1nc(-c2ccc(C)cc2C)cc(-c2ccccc2)c1C#N	x	x	x	x	-7.2%	-2.5%
CCOC(=O)N1CCN(C(=O)c2cc3c(s2)-c2ccccc2OC3)CC1	8.28µM*	0.3%	-58.9%	-7.0%	u	-3.1%
COc1ccc(NC(=O)C(c2ccc(Cl)cc2)C(C)C)cn1 (stereo not given)	u	1.47µM*	32.5%	-8.4%	0.3%	3.7%
COc1ccccc1CNC(=O)C1CCC(CNS(=O)(=O)c2ccccc2)CC1 (stereo not given)	13.1%	-0.4%[0.00184 µM]	-6.1%	-0.9%	-0.4%	6.0%
CS(=O)(=O)N1CCC(N2CCN(Cc3ccccc3)C(=O)C2=O)CC1	x	x	x	x	1.1%	-0.7%
Nc1nc(NC2CC2)c2ncn([C@H]3C=C[C@@H](CO)C3)c2n1	45.1%	60.5%	x	x	x	x
CCC(C)(C)NC(=O)C(c1ccco1)N(C(=O)Cn1nnc2ccccc21)c1ccc2c(c1)OCO2 (stereo not given)	7.38µM*	u	32.3%	8.2%	0.3%	-1.7%
Cc1sc2ncnc(NCc3cccs3)c2c1C	2.7%	1.2%	-15.8%	-0.6%	-18.0%	7.5%
COC(=O)C(CCSC)NC(=O)C(NC(=O)C1CCC(C)CC1)C(C)C (stereo not given)	2.33µM*	18.3%	-10.9%	-4.7%	-11.9%	12.9%
COc1ccccc1-c1nc(SCC(=O)NCc2ccccc2)c2c(=O)n(C)c(=O)n(C)c2n1	x	x	x	x	17.9%	-32.9%
CCN(CC)S(=O)(=O)c1cccc(C(=O)N/N=C/c2ccc([N+](=O)[O-])o2)c1	4.15µM*	u	-41.7%	6.0%	-13.6%	u
CCOC(=O)c1cc(CC)sc1N1C(=O)CC(Sc2ccccc2C(=O)O)C1=O (stereo not given)	-2.5%	-6.1%	-2.1%	-4.1%	-12.3%	14.1µM*
CCOC(=O)CN(C(=O)COc1ccc2c(C)cc(=O)oc2c1)c1ccc(OCC)cc1	72.0%	u	3.7%	0.9%	2.8%	x
CC1(C)CC(=O)C(C(c2ccco2)C2C(=O)CC(C)(C)CC2=O)C(=O)C1	99.7%	-6.2%	-13.5%	6.7%	-14.1%	u
Cc1cccc(NC(=S)N/N=C2/CCCCc3ccccc32)c1	u	u	31.6µM*	-47.2%	-2.7%	-1.0%
CCCC(=O)OC(C(=O)Nc1cc(C(F)(F)F)ccc1Cl)c1ccccc1 (stereo not given)	13.1µM*	13.1µM*	-0.3%	-24.4%	7.5%	3.3%
C=CCSc1nc2sc(C)c(C)c2c(=O)n1CC=C	-27.2%	u	-23.1%	-58.0%	-7.0%	15.8µM*
